GLP1R cytotox: cytotoxicity in counter-screen for GLP-1R inverse agonists; AID 624418; HEK293 cAMP-luciferase reporter cells, luminescence, 24 h; hit rate 0.13% among 410,000; Potency, µM (highest dose often 38.3 µM), actives largely listed as inhibitors;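 further: loss of luciferase light is scored as toxicity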
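Here, cytotoxicity is scored as loss of luminescence. The MLSMR collection was tested on cells seeded in medium containing 10% Nu serum, with a 24 hr compound exposure preceded by 12 hours of culture.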
p53 reactivator: re-activators of mutant p53; H1299 p53-A138V BP100-luciferase reporter, luminescence, 24 h; Potency, µM (doses to about 92.2 µM), actives largely listed as activators; hit rate 0.063% among 320,000; AID 504706; further: nearly all actives have a fitted effect of over 45% in size
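p53-null H1299 cells stably carrying temperature-sensitive p53-A138V and a BP100-luciferase reporter were pinned with compounds (4-point, 1:5 series) and held 24 hrs at 37 deg C. Luminescence was read 10 min after detection reagent.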
GLP1R ag: activates the human GLP-1 receptor | HEK293 GLP-1R CRE-luciferase, luminescence, 4-6 h; cells express a hypersensitive GLP-1R form | Potency, µM (top dose mostly 45.6 µM), most hits filed as activators | hit rate 0.007% among 380,000 | AID 624172
ClpP mod: qHTS Assay for Activators of ClpP | purified B. subtilis ClpP, FRET peptide cleavage, 20 min | ATP-dependent Clp protease proteolytic subunit (Bacillus subtilis (strain 168)), P80244 | hit rate 1.9% among 340,000 | Potency, µM (series often up to 57.5 µM); active means well fitted falling curve with a large enough effect; inconclusive means small, poorly fitted or top-dose-only effect; inactive means no such curve, though single readings can be large or run the other way; further: the source files actives as falling curves though it sought activators and does not explain the sign; nearly all actives have a fitted effect of over 65% in size
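FRET quenching reversal measured ClpP activation: 10 microg/mL B. subtilis ClpP at pH 8 with the FRET-FV decapeptide, read at 430 nm after 320 nm excitation. The 20-min minus 0-min signal was scaled between DMSO/no-enzyme wells and ADEP (5.8 microM final).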
LDHA block: inhibitors of human lactate dehydrogenase A | P00338 | purified LDHA, NADH/diaphorase-resazurin fluorescence; stronger effect = lower value | activity change, % (values are at about 110 or 230 µM) | hit rate 0.15% among 480,000; in the data active means activity change below about -30%; inconclusive means mostly about -25% to -30%
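Enzyme activity of human lactate dehydrogenase 5 (2 nM; 0.06 mM NADH, 0.2 mM pyruvate, 5 min, RT) is measured via a resazurin/diaphorase fluorescence readout of residual NADH.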
GLP-1R inv ag: inverse agonists of human GLP-1 receptor. HEK293 GLP-1R CRE-luciferase, luminescence, 24 h; GLP-1R form is constitutively active. hit rate 1.6% among 410,000. P43220. Potency, µM (doses to about 38.3 µM), usual class: inhibitors. AID 624417; further: nearly all actives have a fitted effect of over 55% in size
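HEK293 cells stably co-expressing a cAMP-responsive luciferase reporter and constitutively active GLP-1R were seeded, incubated 12 h, then exposed to compounds for 24 h at 37 C. Luminescence was read 12 min after detection reagent; inverse agonists lower signal.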
Numbers stand for hits; – = inactive; ? = inconclusive; · = no result shown; [ ] = remark or other dose. Sampled rows, rich in hits. Any-hit rate of the full collection: about 2.9%. Unless noted, the call rests on the fitted dose curve; in most records, active means well fitted curve in the direction sought with a large enough effect; inconclusive means small, poorly fitted or top-dose-only effect, or another doubt; inactive means no such curve, though single readings can be large; an effect the other way counts as inactive or inconclusive.

SMILES	GLP1R cytotox	p53 reactivator	GLP1R ag	ClpP mod	LDHA block	GLP-1R inv ag
C=CCOC(=O)C1=C(C)NC(C)=C(C(=O)OCC=C)C1c1ccc(O)cc1	?	–	–	22µM	–	?
Cc1ccc(N2C(=O)c3cccc4c(C(=O)O)ccc(c34)C2=O)cc1	·	–	·	·	·	·
COc1cc2c(cc1OC)C(c1cc3cc(C)ccc3[nH]c1=O)N(C(=O)c1ccco1)CC2 (centres undefined)	–	–	–	–	–	–
COc1ccc(S(=O)(=O)N(CC(=O)Nc2cc(C)ccc2OC)Cc2ccccc2)cc1	–	·	·	–	?	?
Cc1c(C(=O)NCC2CCCO2)oc2ccc3c(c12)C(=O)CC(C)(C)O3 (centres undefined)	–	?	–	25.1µM	–	?
CCc1cc2c(=O)c(-c3cnn(-c4ccccc4)c3)c(C)oc2c(CN2CCCCC2)c1O	–	–	–	28µM	–	–
Clc1ccc(OCCN2CCN(Cc3nc(C4CC4)no3)CC2)cc1	·	·	·	·	–	·
CC(C)CCn1nc(C(=O)OC(C)C(=O)NC(N)=O)c2ccccc2c1=O (centres undefined)	–	–	–	–	–	–
O=S(=O)(c1cccc(Cl)c1)c1nnn2c1nc(NC1CCCC1)c1sccc12	–	·	·	–	–	–
CCCc1cc(=O)oc2cc(OC(C)C(=O)NCCCN3CCCC3=O)c(Cl)cc12 (centres undefined)	·	·	·	·	–	·
COC(=O)c1ccc(N2C(=O)CC(N(C)CCc3ccc(OC)c(OC)c3)C2=O)cc1 (centres undefined)	–	–	–	–	–	–
CC1=C(c2ccc(C)cc2)S(=O)(=O)NC1=NCCCN1CCN(c2ccc(F)cc2)CC1	–	·	·	–	–	11µM
COc1ccc(NC(=S)N2CCN(C(c3ccccc3)c3ccccc3)CC2)c(OC)c1	–[7.66 µM]	–	–	·	–	?
Cc1ccccc1N1C(=O)c2cccc3cccc(c23)C1=O	–	·	–	–	–	–
CCC(=O)N(Cc1ccc(C)cc1)Cc1cc2cc3c(cc2[nH]c1=O)OCO3	–	–	–	32µM	–	–
Cc1ccccc1-c1ccc2c(c1)O[C@@H](CN(C)C(=O)Nc1ccc(C(F)(F)F)cc1)[C@H](C)CN([C@@H](C)CO)S2(=O)=O	–	·	–	–	–	6.3µM
CCc1c(C#N)c(SCc2c(C)noc2C)nc2c1C(=O)CC(C)(C)C2	–	–	–	–	–	8.9µM
Cc1ccc(C)c(C(=O)COC(=O)c2ccccc2C)c1	·	·	·	·	–	·
C=CCOc1ccc(C2OC34CCCCC3C(C#N)(C#N)C2(C#N)C(=N)O4)cc1 (centres undefined)	–	–	–	22µM	–	–
COCCn1c(N)c(S(=O)(=O)c2cccs2)c2nc3ccccc3nc21	–	–	–	–	–	–
N#Cc1nc(-c2ccco2)oc1N1CCN(C(c2ccccc2)c2ccccc2)CC1	–	–	–	6.3µM	–	10µM
COc1cc(-c2nc(-c3ccc(NC(=O)c4ccc5c(c4)OCO5)cc3)no2)cc(OC)c1OC	–	–	–	20µM	–	–
CCNC(=O)c1cccc(NC(=O)c2cc(C3CC3)nc3c2cnn3C(C)C)c1	–	–	–	·	–	10µM
NC(=O)c1cccc(-c2cnc(N)c(C(=O)c3cccnc3)n2)c1	–	·	–	–	–	3.5µM
CC(C)Cc1nn2c(=O)cc(COC(=O)c3cccc(NC(=O)c4ccc(Cl)cc4)c3)nc2s1	·	·	·	·	–	·
CC(=NNC(=S)N(Cc1ccccn1)Cc1ccccn1)c1cnccn1	4.5µM	·	–	–	–	?
CCc1ccc(-c2cc(C)no2)cc1S(=O)(=O)NCc1ccco1	–	–	–	–	–	?

Assay outcomes from PubChem BioAssay.
